Records with an inconclusive call do not appear. Entries that show only a call come without a potency. Calls of active or inactive are those of the source. Calls come from the whole dose curve; as a rule, active = well fitted curve in the direction sought with a large enough effect; inconclusive = small, poorly fitted or top-dose-only effect, or effect the other way, or another doubt; inactive = no such curve, though single readings can be large or run the other way.

Chain of Epidermal growth factor receptor (Homo sapiens) (P00533 whole entry T790M, looked up): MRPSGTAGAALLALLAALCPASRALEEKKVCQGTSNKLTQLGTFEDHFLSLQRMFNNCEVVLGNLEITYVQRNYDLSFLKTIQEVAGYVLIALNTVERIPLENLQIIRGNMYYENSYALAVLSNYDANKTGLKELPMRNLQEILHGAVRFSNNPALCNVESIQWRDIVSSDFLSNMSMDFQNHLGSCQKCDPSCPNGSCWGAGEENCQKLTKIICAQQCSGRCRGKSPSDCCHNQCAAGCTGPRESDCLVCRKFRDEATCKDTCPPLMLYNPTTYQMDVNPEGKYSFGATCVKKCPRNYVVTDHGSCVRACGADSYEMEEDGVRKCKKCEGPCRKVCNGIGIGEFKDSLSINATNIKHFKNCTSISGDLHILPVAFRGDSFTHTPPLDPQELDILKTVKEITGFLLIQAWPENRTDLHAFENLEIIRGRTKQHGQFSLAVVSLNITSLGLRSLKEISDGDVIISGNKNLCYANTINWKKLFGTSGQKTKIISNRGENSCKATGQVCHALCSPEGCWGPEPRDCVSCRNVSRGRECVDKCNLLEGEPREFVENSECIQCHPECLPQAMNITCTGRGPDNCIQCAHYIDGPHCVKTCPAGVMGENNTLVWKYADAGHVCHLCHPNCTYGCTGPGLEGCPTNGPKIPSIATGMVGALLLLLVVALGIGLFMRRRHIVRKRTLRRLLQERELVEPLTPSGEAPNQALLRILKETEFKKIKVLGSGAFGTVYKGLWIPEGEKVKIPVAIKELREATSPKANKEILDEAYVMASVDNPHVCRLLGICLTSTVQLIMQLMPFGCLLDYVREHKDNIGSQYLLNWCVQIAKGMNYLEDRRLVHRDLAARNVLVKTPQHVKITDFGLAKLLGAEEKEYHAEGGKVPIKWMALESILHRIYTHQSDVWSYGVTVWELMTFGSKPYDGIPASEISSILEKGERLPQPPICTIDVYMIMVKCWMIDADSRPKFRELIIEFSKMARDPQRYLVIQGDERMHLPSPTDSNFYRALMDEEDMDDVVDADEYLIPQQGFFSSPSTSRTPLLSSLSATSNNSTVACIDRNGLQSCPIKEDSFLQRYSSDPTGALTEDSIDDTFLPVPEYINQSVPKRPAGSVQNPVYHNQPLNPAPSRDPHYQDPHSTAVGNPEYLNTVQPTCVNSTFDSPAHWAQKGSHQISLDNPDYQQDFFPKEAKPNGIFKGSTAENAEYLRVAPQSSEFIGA

The experiment has as its target Epidermal growth factor receptor (Homo sapiens) (UniProt P00533). The experiment is described as follows: Assay for Inhibitors of the ERK Signaling Pathway using a Homogeneous Screening Assay: EGFR T790M Kinase Inhibition. Particulars: EGFR T790M kinase biochemical inhibition assay; series mostly up to 21.9 µM. The source says: qHTS Assay for Inhibitors of the ERK Signaling Pathway using a Homogeneous Screening Assay
NIH Chemical Genomics Center [NCGC]
NIH Molecular Libraries Screening Centers Network [MLSCN]
Assay Submitter (PI): Dr. Wei Zheng, NCGC/NIH
The Ras/extracellular-signal-regulated kinase (ERK) mitogen activated protein (MAP) kinase signaling pathway (ERK1/2 cascade) plays is a key role in transmitting signals from the cell surface to the nucleus (Nishida and Gotoh 1993; Chang and Karin, 2001). The cascade is initiated by the small G-protein Ras, which recruits Raf […], where activation occurs. Alternatively, this pathway can be activated by elevating intracellular cAMP.
Activation of the ERK pathway is essential in increased cell division and cell survival. Sustained and constitutive activation of the ERK pathway, however, has been linked to uncontrolled cell proliferation, increased cell survival, and tumor progression. Thus, the ERK has been as an attractive target for cancer chemotherapy in the past few years (Sebolt-Leopold and Herrera, 2004). Given its physiological and pathological importance, assessment of ERK phosphorylation has been broadly performed in both basic research and drug discovery. Most assays for the measurement of ERK phosphorylation use the antibody-based detection methods, such as western blot and ELISA. These assays require multiple reagent additions with cell wash steps and are not suitable for high-throughput screening.
The current cell-based ERK phosphorylation assay was performed using AlphaScreen platform. AlphaScreen is a two bead-based proximity-dependent chemical energy transfer luminescent assay platform. The assay reagents (ERK SureFire(TM) kit) were supplied from TGR BioSciences (Australia). In the presence of specific antibodies, phosphorylated ERK will bring "donor" and "acceptor" beads to a proximity range (<200 nm), and subsequently lead a chemical luminescent reaction upon exciting donor beads with 680 nm laser. To validate pathway hits from the cell-based assay, enzyme assays consisting of EGFR tyrosine kinase, Raf and MEK were used as a means of deciphering the enzymes of target for the prioritized group of compounds derived from the HEK-293 cell based assay. The compounds were tested against significant members of the ERK signaling pathway EGFR and EGFR mutants (EGFR L858R, EGFR T790M, and EGFR L858R T790M). In order to establish the specificity of the prioritized compounds for EGFR and EGFR mutants, the compounds were also assayed against other important ERK signaling pathway enzymes, c-RAF and MEK-1.
NCGC Assay Protocol Summary:
The HTRF kinase assay (components supplied as kit by Cisbio) was chosen for the EGFR and EGFR mutant enzyme assays that applied the time resolved fluorescence resonance energy transfer (TR-FRET) principle. A peptide substrate is labeled with a biotin that can bind to XL665 labeled streptavidin and the anti-phosphoresidue antibody is labeled with Eu+. Upon phosphorylation of the substrate, the antibody binds to phosphorylated substrate that enables TR-FRET detection in homogenous assay format.
An HTRF Kinease TK assay kit (Cisbio, Bedford, MA) was used to develop the EGFR and EGFR mutant assays (Harbert et al., 2008. Harbert C, Marshall J, Soh S, Steger K. Development of a HTRF Kinase Assay for Determination of Syk Activity. Current Chemical Genomics. 1: 20-26. 2008). EGFR and EGFR mutants were obtained from Invitrogen. The assay buffer was composed of 50 mM HEPES (pH 7.0), 5 mM MgCl2, 5mM DTT, 0.1 % NaN3, 0.1 % BSA and 0.1 mM orthovanadate.
The HTRF assays were preformed according to the HTRF Kinease TK kit. Optimization for each enzyme was preformed in 384 well format (data not included). All reagents were dispensed into 1536 well plates.
(1) Enzyme, […] EGFR at 3 nM final
(2) Compound, 22 nl, Library Compounds in 0.128 to 10 mM titration series or control
(3) Reagent, 1.5 ul 10 uM ATP and 0.25 uM substrate final
(4) Incubation for 30 min, Ambient conditions
[…]
Turning to `CCN(CC)CCC(=O)Nc1cccc2c1C(=O)c1ccccc1C2=O`, the Potency result was “inactive”.

As to `Cn1nc(-c2ccc(Cl)cc2)nc2c(=O)n(C)c(=O)nc1-2`, the Potency result was “inactive”.

In the case of `CS(=O)(=O)CCNCc1nc(-c2ccc3ncnc(Nc4ccc(OCc5cccc(F)c5)c(Cl)c4)c3c2)cs1`, the Potency result was “inactive”.

On to `Cc1nc2ccccc2nc(=O)c1NNc1ccccc1`, for which the Potency is 316 nM (active).

Turning to `Cn1c(=O)[nH]c2nnc(-c3ccc(Cl)c(Cl)c3)nc2c1=O`, the Potency result was “inactive”.

Regarding `COc1ccc(C(=O)c2ccc(Cl)c([N+](=O)[O-])c2)cc1`, the Potency result is “inactive”.

On to `CCn1c(=O)c2[nH]c(-c3ccccc3)nc2n(CC)c1=O`, for which the Potency result is “inactive”.

With `Fc1ccc(Nc2ncnc3sc4c(c23)CCC4)cc1F`, the Potency entry is “inactive”.

As for `O=C(Nc1nc(-c2ccccc2)cs1)c1ccc(N2CCOCC2)c([N+](=O)[O-])c1`, the Potency entry is “inactive”.

`Cc1ccc2nc(=O)c(NNc3ccccc3)cnc2c1`: the Potency was 355 nM (active).

Take `N#C/C(=C(/N)Sc1ccc(N)cc1)c1ccccc1C(F)(F)F`: the Potency entry is “inactive”.

For the molecule `Cc1ccc(NNc2c(C)nc3ccccc3nc2=O)cc1`, the Potency result was “inactive”.

The record behind these values is PubChem BioAssay AID1729 (National Center for Advancing Translational Sciences (NCATS), 2009).
